Experimental data reported in PubChem BioAssay (NCATS).
Inconclusive results are not listed. Activity calls are given as the source filed them. Calls come from the whole dose curve; as a rule, active = well fitted inhibition curve with a large enough effect; inconclusive = small, poorly fitted or top-dose-only effect; inactive = flat fitted curve, though single readings scatter.

Key:
Experiment in all cases: qHTS profiling for inhibitors of Plasmodium falciparum proliferation (AID 504749); note: nearly all actives have a fitted effect of over 60% in size
Settings in all cases: P. falciparum in erythrocytes, SYBR Green DNA, 72 h; series mostly up to 28.7 µM
CP256 = test system: CP256
In short: (§1)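 SYBR Green fluorescence of parasite DNA, read after lysis and overnight dark incubation, measured growth over 72 h in erythrocyte culture at 0.3% parasitemia and 2.5% hematocrit. Data normalised to DMSO and 0.29 uM artemisinin, with plate-drift correction.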

CP260 = test system: CP260
In short: as §1

CP262 = test system: CP262
In short: as §1

CP265 = test system: CP265
In short: as §1

CP266 = test system: CP266
In short: as §1

CP268 = test system: CP268
In short: as §1

CP269 = test system: CP269
In short: as §1

CP286 = test system: CP286
In short: as §1

CP291 = test system: CP291
In short: as §1

CP297 = test system: CP297
In short: as §1

CP305 = test system: CP305
In short: as §1

CP315 = test system: CP315
In short: as §1

CP325 = test system: CP325
In short: as §1

CP329 = test system: CP329
In short: as §1

CP335 = test system: CP335
In short: as §1

DFO2036 = test system: DFO2036
In short: as §1

DIV14 = test system: DIV14
In short: as §1

DIV17 = test system: DIV17
In short: as §1

DIV30 = test system: DIV30
In short: as §1

Dd2 = test system: Dd2
In short: as §1

ECU = test system: ECU
In short: as §1

FAB9 = test system: FAB9
In short: as §1

GB4 = test system: GB4
In short: as §1

HB3 = test system: HB3
In short: as §1

ICS = test system: ICS
In short: as §1

JCK = test system: JCK
In short: as §1

N140 = test system: N140
In short: as §1

P93_24 = test system: P93_24
In short: as §1

P94_40 = test system: P94_40
In short: as §1

PAD = test system: PAD
In short: as §1

PC15 = test system: PC15
In short: as §1

PC26 = test system: PC26
In short: as §1

PC49 = test system: PC49
In short: as §1

SC27B = test system: SC27B
In short: as §1

TAB109 = test system: TAB109
In short: as §1

TAB113 = test system: TAB113
In short: as §1

TAB165 = test system: TAB165
In short: as §1

W2 = test system: W2
In short: as §1

Measured: Potency

CC(C)(C)NC[C@@H](O)c1ccc(O)c(CO)n1
inactive: all assays above
